The results in this text go back to PubChem BioAssay AID1259354 (Paczesny and Yang Labs, IUPUI and University of Michigan, 2018).

The whole screen tested about 78,000 compounds, of which about 1,800 (2.3%) were called active. About 27% were inconclusive and are not listed. No stated cut-off is given here; in the data, active means inhibition above about 30%; inconclusive means mostly about 10% to 28%; inactive means weaker than that. The full list was thinned out, with actives kept by preference.

Interleukin-1 receptor-like 1 (Homo sapiens), sequence (Q01638 whole entry, looked up): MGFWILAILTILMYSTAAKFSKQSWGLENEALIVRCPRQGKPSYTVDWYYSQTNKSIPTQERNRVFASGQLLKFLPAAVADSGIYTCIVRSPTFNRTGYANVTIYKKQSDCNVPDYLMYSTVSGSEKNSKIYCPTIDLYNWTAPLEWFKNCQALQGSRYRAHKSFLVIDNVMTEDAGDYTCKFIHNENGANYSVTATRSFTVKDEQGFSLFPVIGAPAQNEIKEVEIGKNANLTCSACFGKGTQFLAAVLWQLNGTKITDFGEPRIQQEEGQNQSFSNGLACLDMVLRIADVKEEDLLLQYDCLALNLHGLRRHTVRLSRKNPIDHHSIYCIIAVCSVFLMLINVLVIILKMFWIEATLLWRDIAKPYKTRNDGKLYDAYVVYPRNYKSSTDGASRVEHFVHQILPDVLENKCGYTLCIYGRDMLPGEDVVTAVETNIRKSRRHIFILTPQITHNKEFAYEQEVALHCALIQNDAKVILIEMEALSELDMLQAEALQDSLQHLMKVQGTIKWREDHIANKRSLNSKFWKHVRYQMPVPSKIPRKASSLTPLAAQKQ

This assay concerns the target Interleukin-1 receptor-like 1 (Homo sapiens) (UniProt Q01638). The assay can be described thus: inhibitors of human ST2 (IL1RL1) binding to IL-33, primary screen, biochemical, AlphaLISA (AID 1259354). The note with it: AlphaLISA ST2-Fc/biotin-IL-33 interaction, 1 h; at 17 µM, hits give high values.
Take `CCc1ccc(NC(=O)c2ccc(CN3CCOCC3)cc2)cc1`: the inhibition result is “inactive”.
Regarding `CCSc1nnc(NC(=O)Nc2ccc(Cl)cc2)s1`, the inhibition result is “inactive”.
Regarding `COc1ccc(-c2cc(C(F)(F)F)nc(NCc3cccnc3)n2)cc1`, the inhibition entry is “inactive”.
`O=C(Nc1nnc(-c2cccs2)o1)c1ccc(S(=O)(=O)N2CCCc3ccccc32)cc1`: the inhibition entry is “inactive”.
For `O=C1C(Nc2ccc(Br)cc2)=CC(=NS(=O)(=O)c2cccs2)c2ccccc21`, the inhibition is 79% (active).
The same measure for `CC(C)c1ccc(NC2CCCN(C(=O)CCc3nc(-c4ccccc4)no3)C2)cc1` (centres undefined): “inactive”.
Turning to `O=C(Nc1ccc2c(c1)OCO2)C1CCN(S(=O)(=O)c2ccc(F)cc2)CC1`, the inhibition result was “inactive”.
As to `Cc1cc(C(=O)N(CC2CCN(C3Cc4ccccc4C3)CC2)CC2CCCO2)nc(C)n1` (centres undefined), the inhibition result is “inactive”.
The same measure for `COc1cccc(N2CCN(Cc3cccs3)CC2)c1`: “inactive”; for `COc1ccc(C2=NN(C(C)=O)C(c3cc(OC)ccc3OC)C2)cc1` (centres undefined): “inactive”.
`COCCNC(=O)C1C2C=CC3(CN(Cc4ccccc4Cl)C(=O)C13)O2` (centres undefined): the inhibition entry was “inactive”.
In the case of `Cc1ccc(Sc2c(C)nn(C(=O)c3ccc([N+](=O)[O-])cc3)c2C)cc1`, the inhibition was 60% (active).
In the case of `CC1CN(C2CC(=O)N(c3ccc(Br)cc3Br)C2=O)CC(C)O1` (centres undefined), the inhibition result is “inactive”.
For the compound `c1cc(-c2nc3ccncc3[nH]2)ccn1`, the inhibition result is “inactive”.
Consider `O=C(O)c1ccc(C(=O)c2ccc([N+](=O)[O-])cc2)cc1`, for which the inhibition result was “inactive”.
For the compound `COc1cc(OC)cc(C(=O)N2c3ccccc3Sc3ccccc32)c1`, the inhibition result was “inactive”.
As for `CCC(=O)Nc1ccc(Nc2nc(C)cc(Nc3ccc(OC)cc3)n2)cc1`, the inhibition result is “inactive”.
On to `CN1C(N)=NC(=O)/C1=C/c1cc(Br)c(O)c(Br)c1`, for which the inhibition entry was “inactive”.
In the case of `C=CCNC(=O)c1cc2c(=O)n3cccc(C)c3nc2n1C` it was “inactive”.
Regarding `N#Cc1c(N2CCCCCC2)ncc2cc3ccccc3nc12`, the inhibition is 37% (active).
Regarding `Cc1ccc(NC(=O)c2ccc(Br)o2)c(C)c1`, the inhibition entry is “inactive”.
Take `CCOc1ccc(-n2c(C)cc(C(=O)CN3CCC(C)CC3)c2C)cc1`: the inhibition result was “inactive”.
For the compound `COc1ccc(C2C(=C(O)c3ccc(Cl)cc3)C(=O)C(=O)N2CCCN(C)C)c(OC)c1` (centres undefined), the inhibition result is “inactive”.
In the case of `Fc1ccc(C=Nc2c(-c3ccco3)nc3ccccn23)cc1`, the inhibition is 49% (active).
On to `COc1ccc(-c2oc3ncn(Cc4ccco4)c(=N)c3c2-c2ccc(OC)cc2)cc1`, for which the inhibition is 31% (active).
In the case of `CCc1cccc(NS(=O)(=O)c2cc(Br)cc3c2N(C(C)=O)C(C)C3)c1` (centres undefined) it was “inactive”; in that of `COc1cc(NS(=O)(=O)c2ccc3c(c2)CCN3C(=O)C2CC2)cc(OC)c1`, “inactive”; in that of `CN(Cc1ncc[nH]1)C(=O)C1CCN(Cc2ccco2)CC1`, “inactive”.
With `CCN(CC)C(=O)Cn1cnc2sc(C(=O)Nc3cccc(C(F)(F)F)c3)c(C)c2c1=O`, the inhibition result was “inactive”.
Regarding `Cc1nn(-c2ccccn2)c2c1C(=O)/C(=C/Nc1cccc(C(F)(F)F)c1)CC2`, the inhibition was 35% (active).
The same measure for `Cc1ccc(N2NC(=O)/C(=C/c3ccc4c(c3)OCO4)C2=O)cc1Cl`: “inactive”; for `CC(C)(C)NS(=O)(=O)c1ccc2c(c1)C(=O)c1cc(S(=O)(=O)NC(C)(C)C)ccc1-2`: “inactive”; for `CC(CN1CCN(C)C2(CCN(C(=O)c3ccco3)CC2)C1)c1ccccc1` (centres undefined): 30% (active).
As for `CCOc1cc(/C=C2\C(=O)NC(=O)N(c3ccc(Br)cc3)C2=O)ccc1O`, the inhibition result was “inactive”.
For the compound `CCOc1ccc(-c2cc(C)n3nc(C(=O)OC)cc3n2)cc1`, the inhibition result was “inactive”.
For `Cc1cc(NC(=O)C(NS(=O)(=O)c2cccs2)C(C)C)ccc1Br` (centres undefined), the inhibition entry was “inactive”.
In the case of `Fc1cccc(CC2CN(Cc3cn[nH]c3-c3ccccc3)CCO2)c1` (centres undefined) it was “inactive”; in that of `CCOc1ccc(NS(=O)(=O)c2ccc(NC(=O)c3ccccc3Br)cc2)cc1`, “inactive”; in that of `COc1ccc(N2CCN(Cc3nc4c(c(=O)[nH]c(=O)n4C)n3CCCO)CC2)cc1`, “inactive”.
The same measure for `O=C(O)Cn1c2ccccc2c2cc(Cl)ccc21`: “inactive”; for `O=C1NC(=O)/C(=C\c2ccc(-c3ccc(F)c(Cl)c3)o2)S1`: 34% (active); for `Cc1cccc2nc(-c3ccco3)c(Nc3ccc(F)cc3)n12`: “inactive”.
The same measure for `Cc1ccc(N(C(=O)c2ccccc2Br)C2C=CS(=O)(=O)C2)cc1C` (centres undefined): “inactive”.
For the compound `COc1cccc(-c2c(C#N)c(N)n3c(nc4ccccc43)c2C#N)c1`, the inhibition result was “inactive”.
On to `O=C(CN1CCN(Cc2cccc(Cl)c2)C1=O)N1CCCC1`, for which the inhibition result was “inactive”.
For the compound `Cc1ccccc1CC1(C(=O)O)CCCN(c2cc(C3CC3)ncn2)C1` (centres undefined), the inhibition entry was “inactive”.
The same measure for `CN(Cc1ccccc1)C(=O)CN(C)S(=O)(=O)c1ccc(Cl)cc1`: “inactive”; for `N#Cc1nc(COc2ccc(Cl)cc2)oc1N1CCCC1`: 73% (active).
On to `COC(=O)c1nc2n(n1)C(c1ccc(F)cc1)C1=C(CCCC1=O)N2` (centres undefined), for which the inhibition result was “inactive”.
`OCCNc1c(F)c(F)nc(N2CCOCC2)c1F`: the inhibition entry is “inactive”.
Take `Cc1cc(Cl)ccc1NC(=O)COc1ccc([N+](=O)[O-])cc1`: the inhibition entry was “inactive”.
Consider `O=C(Nc1ccccc1-c1ccccc1)c1ccccc1[N+](=O)[O-]`, for which the inhibition entry was “inactive”.
Regarding `COc1ccc(C2=N/C(=C\c3ccc(C(C)C)cc3)C(=O)O2)cc1[N+](=O)[O-]`, the inhibition entry was “inactive”.
Regarding `CCOc1ccc(NC(=O)CSc2nc3c(c(=O)n2-c2ccccc2)SCC3)cc1`, the inhibition result is “inactive”.
Consider `COc1cc(/C=C2\C(=O)Nc3ccc(Br)cc32)ccc1O`, for which the inhibition entry was “inactive”.
Take `Cn1c(=O)cc(SCC(=O)N2CCN(C(=O)c3ccco3)CC2)c2ccccc21`: the inhibition result was “inactive”.
For `COc1ccc(Nc2ccn(-c3nc(-c4ccccc4)oc3-c3ccccc3)c(=O)n2)cc1`, the inhibition result is “inactive”.
The same measure for `COc1ccc(Cl)cc1NC(=O)c1nn(-c2ccc(Cl)cc2)c(=O)c2ccccc12`: “inactive”; for `CN1CCN(C(=O)c2ccnc(-c3cc(N)nc4[nH]ccc34)c2)CC1`: 30% (active).
The same measure for `C=CCOc1ccc(C2C(C(=O)OCC(C)C)=C(C)N=C3SCCC(=O)N32)cc1` (centres undefined): “inactive”.
On to `COc1ccc(C2C(C(=O)N3CCC(C)CC3)c3cc(OC)c(OC)cc3C(=O)N2C)cc1` (centres undefined), for which the inhibition result is “inactive”.
`N#Cc1c(-n2ncnc2-c2ccccc2)sc2c1CCCC2`: the inhibition is 31% (active).
As for `Cc1cccc(C)c1OCC(=O)Nc1ccc([N+](=O)[O-])cc1`, the inhibition entry was “inactive”.
`CCc1ccc(S(=O)(=O)N=C2C=C(Br)C(=O)c3ccccc32)cc1`: the inhibition was 36% (active).
In the case of `N/C(=N/OC(=O)c1ccc2c(c1)OCO2)c1ccc(Cl)cc1` it was “inactive”; in that of `Clc1ccc(OCCN2CCCCCC2)cc1`, “inactive”.
Turning to `COc1ccc(S(=O)(=O)Nc2c(C)n(C)n(-c3ccccc3)c2=O)cc1`, the inhibition entry is “inactive”.
For `CC1CCN(S(=O)(=O)c2ccc(Cl)c(C(=O)Nc3ccccc3[N+](=O)[O-])c2)CC1`, the inhibition is 34% (active).
The same measure for `OC(C#Cc1ccccc1)C#Cc1ccccc1`: “inactive”; for `O=[N+]([O-])c1cc(Cl)ccc1N1CCCNCC1`: “inactive”.
Consider `CCCC(=O)c1c(OC)cc(O)c(CC)c1O`, for which the inhibition result is “inactive”.
As for `O=C(c1ccccc1Cl)N1CCCCC1`, the inhibition entry was “inactive”.
For the compound `CCOc1ccc(C(C)=O)cc1N1C(=O)C2C3C=CC(CC3)C2C1=O` (centres undefined), the inhibition result was “inactive”.
The same measure for `COc1ccc(Cl)cc1C(=O)N1CCN(c2cccc(Cl)c2)CC1`: “inactive”.
Regarding `CC(=O)Nc1ncc2c(n1)CC(c1ccc(F)cc1)CC2=O` (centres undefined), the inhibition entry was “inactive”.
Consider `Cc1ccc2ncc(NC(=O)c3cccs3)c(=O)n2c1`, for which the inhibition was 83% (active).
In the case of `CSCCC(NS(=O)(=O)c1cccc2nsnc12)C(=O)O` (centres undefined), the inhibition result is “inactive”.
For `Cc1nc(-c2cccc(NC(=O)C3CCN(c4ccccc4)C3=O)c2)no1` (centres undefined), the inhibition was 37% (active).
In the case of `Cn1c(CC2CCNCC2)nnc1SCCOc1ccc(Cl)cc1`, the inhibition entry was “inactive”.
With `CC(C)NC(=O)C(CCO)NC(C)C` (centres undefined), the inhibition entry was “inactive”.
Regarding `Cc1c(CCC#N)c(-n2ccnc2)n2c(nc3ccccc32)c1C#N`, the inhibition result is “inactive”.
Take `O=C(Nc1ccc([N+](=O)[O-])cc1Br)c1ccncc1`: the inhibition entry is “inactive”.
The same measure for `CCOc1ccc(S(=O)(=O)Nc2ccccc2C)c2cccnc12`: “inactive”; for `Cc1cc(NC(=O)c2ccccc2Cl)nc2c1c(=O)oc1ccccc12`: “inactive”.
The same measure for `CC1CCN(S(=O)(=O)c2ccc(Cl)c(S(=O)(=O)N3CCC(C)CC3)c2)CC1`: “inactive”; for `O=c1c2c(nc(SCc3ccc(Cl)cc3)n1-c1ccccc1)CCS2`: 36% (active); for `O=C(Nc1cccc(-c2cccc(Cl)c2)c1)C1CCN(C(=O)c2ccccc2)CC1`: “inactive”.
As for `N#Cc1c2c(c(-n3ccnc3)n3c1nc1ccccc13)CCC2`, the inhibition result was “inactive”.
On to `CC(C(=O)NC1CC1)N1CCc2[nH]nc(C(c3ccccc3)c3ccccc3)c2C1` (centres undefined), for which the inhibition is 97% (active).
For the compound `O=C1C(Nc2ccc(O)cc2)=C(n2nnc3ccccc32)C(=O)c2ccccc21`, the inhibition was 47% (active).
The same measure for `O=C(Nc1c(-c2ccc(F)cc2)nc2ccccn12)c1cccc(F)c1`: “inactive”; for `NC(=O)c1c(NC(=O)c2cc(=O)c3ccccc3o2)sc2c1CCCCC2`: “inactive”.
For `O=C(Cn1nc(-c2ccccc2)ccc1=O)NCCN1CCOCC1`, the inhibition entry was “inactive”.
The same measure for `FC(F)(F)c1cccc(NCn2nnc3ccccc32)c1`: “inactive”; for `CC(=O)Nc1nonc1N1C(=N)S/C(=C\c2ccc(-c3cccc(F)c3)o2)C1=O`: “inactive”.
For the compound `COc1ccc(Nc2nc(Cl)nc(NCc3ccco3)n2)cc1`, the inhibition result is “inactive”.
With `Cc1nn(C(=O)c2ccccc2)c(C)c1Sc1ccccc1`, the inhibition result was “inactive”.
Take `Clc1cccc(CN2CCN(c3ccccn3)CC2)c1`: the inhibition entry was “inactive”.
With `O=C(Nc1ccc([N+](=O)[O-])cc1)c1ccc(Br)cc1`, the inhibition entry is “inactive”.
Consider `O=S(=O)(c1ccc(Oc2ccc(Cl)cc2)cc1)c1ccc(Oc2ccc(Cl)cc2)cc1`, for which the inhibition result was “inactive”.
Consider `O=C(COc1cccc([N+](=O)[O-])c1)Nc1ccc(-c2nnc(-c3ccco3)o2)cc1`, for which the inhibition is 45% (active).
Take `CNc1nc2c(C)cccn2c(=O)c1C=Nc1ccc(OC)cc1`: the inhibition is 98% (active).
The same measure for `O=C(Nc1ccc2c(c1)OCCO2)c1cc2cc3ccc(Cl)cc3nc2o1`: 47% (active).
With `Clc1ccc(OCCCCN2CCOCC2)c(Br)c1`, the inhibition result is “inactive”.
With `O=C(CN1C(=O)CC(c2ccccc2)=Nc2ccccc21)Nc1ccc(Cl)cc1`, the inhibition entry was “inactive”.
In the case of `CSCc1nnc(NC(=O)c2ccc(S(=O)(=O)N3CCCc4ccccc43)cc2)o1` it was “inactive”.
In the case of `CCOc1ccc2c(=O)c(Oc3ccc(F)cc3)c(C)oc2c1` it was “inactive”; in that of `Cn1c(=O)c2c(SCC(=O)NC3CCCC3)nc(-c3ccc(F)cc3)nc2n(C)c1=O`, “inactive”; in that of `COc1ccc(Nc2nc(Nc3ccc(OC)cc3)nc(N3CCNCC3)n2)cc1`, 31% (active).
